JMJD2E inh – blocks human JMJD2E demethylase activity | Potency, µM (series often up to 57.1 µM), usual class: inhibitors | JMJD2E catalytic domain, FDH-coupled NADH fluorescence (FDH is formaldehyde dehydrogenase) | B2RXH2 | hit rate 1.6% among 230,000; active = well fitted inhibition curve with a large enough effect, not every such curve was filed as active; inconclusive = small, poorly fitted or top-dose-only effect, or another doubt; inactive = no such curve, though single readings can be large or run the other way; note: nearly all actives have a fitted effect of over 50% in size
Target sequence (B2RXH2 1-337 limits assumed): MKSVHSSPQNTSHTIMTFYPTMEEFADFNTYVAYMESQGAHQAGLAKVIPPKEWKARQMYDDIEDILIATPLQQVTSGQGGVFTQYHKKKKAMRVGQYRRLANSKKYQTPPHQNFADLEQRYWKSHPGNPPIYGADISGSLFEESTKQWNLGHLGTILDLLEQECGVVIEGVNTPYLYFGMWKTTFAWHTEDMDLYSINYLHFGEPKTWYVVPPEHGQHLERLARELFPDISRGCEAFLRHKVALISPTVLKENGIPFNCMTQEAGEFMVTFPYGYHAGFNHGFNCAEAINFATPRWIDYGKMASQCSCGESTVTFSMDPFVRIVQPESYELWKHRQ
VDR inhibitor – vitamin D3 receptor (human) inhibition; P11473; VDR-SRC2-3 peptide fluorescence polarization, 2 h; Potency, µM, most hits filed as inhibitors; hit rate 0.93% among 400,000
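Fluorescence polarization assay measuring small-molecule disruption of VDR binding to the coregulator peptide SRC2-3. Compounds were pin-transferred (23 nl) into the reagent mix and incubated 2 h at room temperature before reading.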
Coupling enz – inhibits coupling enzyme system, counter-screen for aldolase hits; coupling enzyme system counterscreen, AmpLite Red fluorescence; activity change, negative = inhibition, % at 58.2 µM, hits read low; hit rate 0.67% among 290,000; AID 2472; in the data active = activity change below about -30%
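Counterscreen of the coupled detection system alone, without aldolase: glyceraldehyde-3-phosphate coupling enzymes plus AmpLite Red readout. Compounds at 57.5 uM final, 10 min RT preincubation, 20 min RT reaction, fluorescence 525/598 nm.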
GoLoco inh red – inhibitors of human Gai1-RGS12 GoLoco interaction (red fluorophore). Gai1:RGS12 GoLoco peptide FP, rhodamine, 10 min. AID 880. hit rate 0.44% among 230,000. Potency, µM (top dose mostly 61.6 µM), most hits filed as inhibitors. P63096; active = well fitted inhibition curve with a large enough effect, not every such curve was filed as active; inactive = no such curve, though single readings can be large or run the other way; note: nearly all actives have a fitted effect of over 30% in size
Target sequence (P63096 whole entry, looked up): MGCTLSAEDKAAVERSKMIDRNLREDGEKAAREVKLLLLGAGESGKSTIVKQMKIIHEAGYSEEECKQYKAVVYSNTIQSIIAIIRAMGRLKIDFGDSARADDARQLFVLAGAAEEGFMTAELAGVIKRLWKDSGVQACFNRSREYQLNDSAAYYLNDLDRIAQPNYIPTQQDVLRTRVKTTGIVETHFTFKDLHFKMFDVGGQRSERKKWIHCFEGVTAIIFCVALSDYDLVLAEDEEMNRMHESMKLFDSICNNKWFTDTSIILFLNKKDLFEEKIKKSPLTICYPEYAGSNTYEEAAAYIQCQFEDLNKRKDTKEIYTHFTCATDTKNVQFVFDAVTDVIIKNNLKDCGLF
HTT ATP protect – protects HTT-Q103 PC12 cells, measured by ATP; hit rate 0.14% among 230,000; PC12 HTT-Q103 induced, cytoprotection, ATP luminescence, 40 h; Potency, µM (highest dose often 56.4 µM), hits mostly activators; note: nearly all actives have a fitted effect of over 45% in size
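Rat PC12, Q103 Htt exon1-GFP fusion, ecdysone promoter; tebufenozide inducer 100 nM final; compound titration; qHTS, 1500 cells/well; ATPlite luminescent read.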
HttQ103 aggreg – reduces HttQ103-GFP aggregates in PC12 cells | hit rate 1.1% among 220,000 | AID 1688 | PC12 HttQ103-GFP aggregates, Acumen cytometry, 40 h | Potency, µM (doses to about 46.1 µM), actives largely listed as inhibitors; note: nearly all actives have a fitted effect of over 60% in size
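Read-out: GFP aggregate count by laser scanning cytometer (488 nm excitation, 500-530 nm emission, 1–25 µm objects >6 SD above background). Cells: PC12, inducible HTTex1-Q103-GFP, 100 nM tebufenozide; compounds titrated.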
Numbers stand for hits; – = inactive; ? = inconclusive; · = no result shown; ! = repeats disagree; [ ] = dose if it differs, or a comment. Hits are enriched below; roughly 2.3% of the tested compounds scored in any of these assays. Unless noted, calls come from the whole dose curve; as a rule, active = well fitted curve in the direction sought with a large enough effect; inconclusive = small, poorly fitted or top-dose-only effect, or another doubt; inactive = no such curve, though single readings can be large; an effect the other way counts as inactive or inconclusive.

SMILES	JMJD2E inh	VDR inhibitor	Coupling enz	GoLoco inh red	HTT ATP protect	HttQ103 aggreg
CC(CCC(C)C(C)(C)C)[C@@H]1CC[C@H]2C3C[C@H](OS(O)(=S)=S)[C@H]4C[C@H](OS(O)(=S)=S)[C@@H](OS(O)(=S)=S)C[C@]4(C)[C@H]3CC[C@]12C (stereo partly specified) (tested in a mixture with another compound)	·	22µM	·	·	·	·
O=C(NCCC1=CCCCC1)C1CCN(S(=O)(=O)c2ccc(-n3cnnn3)cc2)CC1	–	–	–	–	–	–
O=C(c1ccc(Cl)cc1)C(CN1CCCC1)c1ccccc1 (stereo unspecified)	·	25.1µM	–	·	·	·
Cc1cccc(S(=O)(=O)c2cn(C)c3cc(N4CCN(c5ccc(F)cc5)CC4)c(F)cc3c2=O)c1	·	–	·	·	·	·
C=CCOC(=O)C1=C(C)OC(N)=C(C#N)C1c1c(C)nn(-c2ccccc2)c1Cl (stereo unspecified)	–	–	–	–	–	–[9.22 µM]
O=C(N/N=C\c1ccc(Cl)s1)c1ccc(Cn2cccn2)o1	–	71µM	–	–	–[10 µM]	–
CCOc1ccc(S(=O)(=O)NNS(=O)(=O)c2ccc(C)cc2C)cc1	·	–	–	·	·	·
O=C1Nc2ccccc2C1=Nc1ccc(Cl)cc1	·	?	–	·	·	·
CCOc1ccc(C2NC(=O)C(C#N)=C(S)N2c2cccc(C)c2)cc1OC (stereo unspecified)	–	79µM	–	–	–[10 µM]	–[9.22 µM]
CC(=O)Nc1ccc(OCC(O)CNC2CCCC2)cc1 (stereo unspecified)	–	?	-38	–	–	?
Cn1c(NNC(=O)/C=C/c2ccc3c(c2)OCO3)cc(=O)n(C)c1=O	?	–	-37.1	–	–[10 µM]	–[9.22 µM]
COC(=O)c1ccccc1NC(=O)COC(=O)c1ccccc1N=Nc1ccc(N(C)C)cc1	–	?	–	–	–[10 µM]	6.3µM
Cc1cc(O)c(/C=N/OCc2ccc(Cl)cc2Cl)c(=O)o1	–	–	–	–	·	–
Cc1ccc(NC2=C(NCCO)C(=O)c3ccccc3C2=O)cc1	?	?	-48.1	–	–[10 µM]	–
COc1ccc([N+](=O)[O-])cc1NC(=O)Cc1ccccc1Cl	–	–	–	–	–[10 µM]	–
Cc1cc(C)nc(Sc2nc(Cl)nc(N(c3ccccc3)c3ccccc3)n2)n1	–	22µM	–	–	–	?
COCCCNC(=O)c1c(N)n(-c2ccc3c(c2)OCO3)c2nc3ccccc3nc12	?	–	-47	–	–	–
COc1ccc(C(=O)Nc2ccc(S(=O)(=O)N(C)c3ccccc3)cc2)cc1	·	–	·	·	·	·
CCCCN(CCCC)S(=O)(=O)c1ccc(C(=O)Nc2nnc(CSC)o2)cc1	?	–	–	–	–	?
COC(=O)[C@@]1(Cc2ccc(OC)cc2)[C@H]2c3cc(C(=O)N4CCCC4)n(CCF)c3C[C@H]2CN1C(=O)c1ccccc1	–	·	–	–	?	·
C#CCn1c(C2CC(=O)N(c3ccc(OCC)cc3)C2)nc2ccccc21 (stereo unspecified)	·	–	·	·	·	·
Cc1cc(/C=C2/NC(=O)NC2=O)c(C)n1-c1ccc(N2CCOCC2)cc1	?	–	–	–	·	–
CCN(CC)c1ccc(NC(=O)c2cc(OC)cc(OC)c2)c(C)c1	–	–	–	–	–[0.074 µM]	3.2µM
CC(=O)c1cccc(NC(=O)CSc2ncc3c(n2)-c2cc(Cl)ccc2N(Cc2ccccc2)S3(=O)=O)c1	·	–	·	·	·	·
COc1ccc2c3c(cccc13)C(=O)N(O)C2=O	?	–	–	–	·	?
SMILES	JMJD2E inh	VDR inhibitor	Coupling enz	GoLoco inh red	HTT ATP protect	HttQ103 aggreg
Cc1ccc(CNCc2c(C(=O)O)c(C)n(Cc3ccc(C)cc3)c2C)cc1	·	–	·	·	·	·
CCOC(=O)/C=C1\CC(C(=O)OCC)Oc2c(OC)cccc21 (stereo unspecified)	·	79.4µM	–	–	–	·
CCOC(=O)C1=C(C)OC(N)=C(C#N)C1c1c(C)nn(-c2ccccc2)c1Cl (stereo unspecified)	?	71µM	-51	–	–[10 µM]	–
COc1ccc(NC(=O)N2CCCC3(CCNCC3)C2)cc1	·	–	–	–	1.6µM	·
CCN(CC)CCn1c2ccccc2c2cnc(N=CN(C)C)c(C#N)c21	?	–	–	–	–	–
O=c1ccc(N=Nc2ccccc2)ccc1O	5.6µM	–	–	–	–[10 µM]	–[9.22 µM]
O=C(Nc1cccc(F)c1)N1CC[C@@]2(CCCN(S(=O)(=O)c3ccccc3)C2)C1	·	–	–	–	–	·
COc1cc(-c2ccc(NC(C)=O)c(OC)c2)ccc1NC(C)=O	–	–	–	–	–[10 µM]	–[9.22 µM]
CC1CCCCC1NC(=O)CCNS(=O)(=O)c1ccc(Cl)cc1 (stereo unspecified)	·	–	–	·	·	·
O=C(O)CCC(=O)Nc1ccccc1Oc1ccccc1	–	79µM	–	–	?	–
O=C(Nc1ccc2c(c1)OCCO2)c1ccc(Br)c(S(=O)(=O)N2CCOCC2)c1	–	–	–	·	–[10 µM]	–
COc1ccc(-c2c[n+](CC(=O)OC3CC(C)CCC3C(C)C)c3n2CCC3)cc1 (stereo unspecified)	–	–	–	–	–[10 µM]	10µM
N=c1c2c(-c3ccccc3)c(-c3ccccc3)n(Cc3ccco3)c2ncn1Cc1ccco1	–	–	–	–	–	11µM
Cc1ccc(Cc2cnc(N3C(=N)SC(C)C3=O)s2)cc1 (stereo unspecified)	–	–	–	–	–	–
O=C(Cc1cccs1)Nc1cccc(-c2nc3cc4ccccc4cc3[nH]2)c1	?	–	–	–	·	25µM
CSc1ncc(Cl)c(C(=O)Nc2nnc(SC/C=C/c3ccccc3)s2)n1	?	–	–	–	–	–
O=C1NC(C(=O)O)=CC(c2ccc([N+](=O)[O-])cc2)N1 (stereo unspecified)	–	–	–	–	–[10 µM]	–[9.22 µM]
COc1ccc(-c2nn(-c3ccccc3)cc2C(=O)Nc2nccs2)cc1	?	–	–	–	–	18µM
COc1ccc(C(NC(=O)c2cccnc2)c2cc(Cl)c3cccnc3c2O)cc1OC (stereo unspecified)	–	–	–	–	–	2.8µM
CCOC(=O)c1[nH]c2ccccc2c1NC(=O)c1ccccc1OCC	·	–	·	·	·	·
Cc1cccc(N2CCN(C(c3cccs3)c3nnnn3C(C)(C)C)CC2)c1C (stereo unspecified)	–	–	–	–	–[10 µM]	11µM
CNc1nc(-c2ccccc2C)nc2ccccc12	·	45µM	–	–	–	·
COc1ccc(OCC(O)CNC2CCCC2)cc1 (stereo unspecified)	·	–	–	·	·	·
C/C(Cn1nnc([N+](=O)[O-])n1)=N\NC(=O)c1ccc(Cl)c(Cl)c1	–	–	-43.4	–	–	?
Cc1cc(/C=N/NC(=O)c2cccc(N(C)C)c2)c(C)n1-c1cc(C(=O)O)cc(C(=O)O)c1	25.1µM	–	–	–	–	–
SMILES	JMJD2E inh	VDR inhibitor	Coupling enz	GoLoco inh red	HTT ATP protect	HttQ103 aggreg
Cc1nn(C)c(C)c1S(=O)(=O)N(CC(=O)NCCCN1CC(C)CC(C)C1)c1ccc(C(C)C)cc1 (stereo unspecified)	·	–	–	·	·	·
CN(C)c1ccc(C(=O)OCC(=O)c2ccc[nH]2)cc1	·	–	·	·	·	·
COc1ccccc1CN=Cc1[nH]c2ccc(Br)c(Cl)c2c1O	–	–	-44	–	–	?
CC(=O)NC(c1ccccc1)c1cc([N+](=O)[O-])c2cccnc2c1O (stereo unspecified)	16µM	–	–	–	–[10 µM]	2.8µM
CC(C(=O)Nc1ccc(O)cc1C(=O)O)N1C(=O)/C(=C\c2cccs2)SC1=S (stereo unspecified)	·	44.7µM	·	·	·	·
COC(=O)NC(/C=C/c1ccco1)[C@@]1(C(=O)OC)CCCC1=O (stereo partly specified)	·	·	–	·	–[10 µM]	·
Nc1scc2c(C(=O)N/N=C/c3ccc(Cl)cc3)nn(-c3ccccc3)c(=O)c12	–	?	-48	–	?	–
